Outcome and AC50 data for 26 compounds are collected here from PubChem BioAssay (EPA / NIEHS).

Records with an inconclusive call do not appear. Activity calls are given as the source filed them. How the source made its calls: active means hit-call score of the fitted dose curve at least 0.9, where 1 is the maximum; inconclusive means response in the unintended direction; inactive means score below 0.9.

In general, AC50 refers to the concentration giving half of the maximal activity seen.

Assay [1] deals with Sodium channel protein type 1 subunit alpha (Rattus norvegicus) (UniProt P04774). Description: NVS_IC_rNaCh_site2: NovaScreen (NVS) Ion Channel Assay for rat Sodium Channel, Site 2 (NaCh) (AID 2283322).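 Further: hit means loss of radioligand binding signal relative to DMSO so AC50 marks displacement.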 The procedure, abridged:
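Initial duplicate single-point testing at 25 uM, followed by concentration-response runs for actives. Binding of radioligand to rat forebrain membranes quantified after 1 h via filter-based radiodetection.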

In assay [2] the target is rat Thyrotropin Releasing Hormone Receptor (TRH), Trhr (gene 25570) (UniProt Q01717). The experiment in a line: NVS_GPCR_rTRH: NovaScreen (NVS) G Protein-Coupled Receptor Assay for rat Thyrotropin Releasing Hormone Receptor (TRH) (AID 2283329).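 Further: hit means lower bound tracer signal versus DMSO baseline.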 In short, it runs like this:
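Rat forebrain membranes; radioligand displacement at TRH receptor by filter-based scintillation counting, read 4 h after dosing. Duplicate single-point screen at 25 uM, actives rerun in concentration series; loss of signal relative to DMSO.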

In assay [3] the target is human Peripheral-type Benzodiazepine Receptor (PBR), TSPO (gene 706) (UniProt P30536). Description: NVS_MP_hPBR: NovaScreen (NVS) Membrane Protein Assay for human Peripheral-type Benzodiazepine Receptor (PBR) (AID 2283331).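 Further: hits reduce radioligand binding relative to DMSO baseline.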 The procedure, abridged: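 Using human colon-derived membranes, this one-endpoint binding test reads radioligand loss by scintillation after 1 h. Screening started at 25 uM in duplicate, with positive and negative controls on every plate, and actives moved to dose series.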

The nature of assay [4]: NVS_IC_rCaBTZCHL: NovaScreen (NVS) Ion Channel Assay for Calcium Channel, Type L, Benzothiazepine Site (CaBTZCHL) (AID 2283337). The procedure, abridged: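 Test chemicals were added to rat cortical membranes and incubated 1.5 h with a tritiated or iodinated radioligand for the benzothiazepine site. Bound ligand was separated by filtration and counted. Actives from the 25 uM duplicate screen were retested in concentration series.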

The target of assay [5] is chimpanzee Androgen Receptor (AR), AR (gene 747460) (UniProt O97775). The experiment in a line: NVS_NR_cAR: NovaScreen (NVS) Nuclear Receptor Binding Assay for chimpanzee Androgen Receptor (AR) (AID 2283346). In short, it runs like this: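 Cell-free radioligand displacement using receptor protein extracted from Sf9/Sf21 cells; bound radioligand measured by scintillation counting 72 hours after chemical dosing. Loss of signal versus DMSO baseline indicates binding; primary screen single-concentration in duplicate at 25 uM, actives followed in concentration series.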

The target in assay [6] is Androgen Receptor/SRC-1 Co-activator, AR (gene 367) (UniProt P10275). Description: OT_AR_ARSRC1_0960: Odyssey Thera (OT) 16-hour HEK293T Protein-Complementation Assay for Androgen Receptor/SRC-1 Co-activator (AID 2283353).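 Further: actives raise the signal above DMSO so potency reflects increased AR and SRC-1 complex.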 The procedure, abridged:
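Stable HEK293T line carries AR and SRC-1 each linked to a Venus fragment; chemicals are applied for 16 h, cells imaged at two wavelengths, and the 488 nm nucleus/cytoplasm ratio is taken as the signal, rising relative to DMSO.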

Assay [7] deals with bovine Estrogen Receptor (ER), ESR1 (gene 407238) (UniProt P49884). The experiment in a line: NVS_NR_bER: NovaScreen (NVS) Nuclear Receptor Binding Assay for bovine Estrogen Receptor (ER) (AID 2283345).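 Further: actives lower the bound radioligand count which means they displace the ER ligand.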 The procedure, abridged:
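Cell-free radioligand binding with bovine uterine membrane extracts, read 18 hours after dosing by scintillation counting. Loss of signal versus DMSO baseline indicates displacement. Primary screen run in duplicate at 25 uM, actives followed in concentration series.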

The target of assay [8] is Estrogen receptor (Homo sapiens) (UniProt P03372). The experiment in a line: NVS_NR_hER: NovaScreen (NVS) Nuclear Receptor Binding Assay for human Estrogen Receptor (ER) (AID 2283348). The procedure, abridged:
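Radiodetection of ligand displacement in a lysate-based, cell-free format using MCF7 extracts, read at 18 hours. Duplicate 25 uM primary testing, then concentration series for actives.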

Assay [9] shares this target. The experiment in a line: OT_ER_ERaERa_1440: Odyssey Thera (OT) 24-hour HEK293T Protein-Complementation Assay for Estrogen Receptor-alpha/-alpha Homodimer (AID 2283349).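 Further: hits raise fluorescence above DMSO for agonists and antagonists alike.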 In short, it runs like this: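 Stably transfected HEK293T; ERα LBD homodimer PCA. 24 h dosing, fluorescence intensity read, gain-of-signal vs DMSO.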
The target is the same in assay [10]. Description: OT_ER_ERaERa_0480: Odyssey Thera (OT) 8-hour HEK293T Protein-Complementation Assay for Estrogen Receptor-alpha/-alpha Homodimer (AID 2283351).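 Further: rise in fluorescence from reassembled reporter fragments on ERα LBD homodimer in nucleus or whole cell.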 In short, it runs like this:
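Cells were treated for 8 hours, then imaged on a laser scanning plate cytometer. Complementation of reporter fragments fused to the human ERα ligand-binding domain (residues 310-547) in HEK293T gave fluorescence, and gain of signal over vehicle was fitted.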

In assay [11] the target is Estrogen receptor (Homo sapiens) + Estrogen receptor beta (Homo sapiens) (UniProt P03372+Q92731). The experiment in a line: OT_ER_ERaERb_0480: Odyssey Thera (OT) 8-hour HEK293T Protein-Complementation Assay for Estrogen Receptor-alpha/-beta Heterodimer (AID 2283352). The procedure, abridged:
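HEK293T cells expressing ER-alpha/ER-beta LBD fusions to complementary reporter fragments were dosed with compound for 8 hours. Heterodimer formation was read as increased nuclear (agonist) or nuclear plus cytoplasmic (antagonist) mean fluorescence intensity versus DMSO vehicle.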

chimpanzee Androgen Receptor (AR), AR (gene 747460), sequence (O97775 whole entry, looked up): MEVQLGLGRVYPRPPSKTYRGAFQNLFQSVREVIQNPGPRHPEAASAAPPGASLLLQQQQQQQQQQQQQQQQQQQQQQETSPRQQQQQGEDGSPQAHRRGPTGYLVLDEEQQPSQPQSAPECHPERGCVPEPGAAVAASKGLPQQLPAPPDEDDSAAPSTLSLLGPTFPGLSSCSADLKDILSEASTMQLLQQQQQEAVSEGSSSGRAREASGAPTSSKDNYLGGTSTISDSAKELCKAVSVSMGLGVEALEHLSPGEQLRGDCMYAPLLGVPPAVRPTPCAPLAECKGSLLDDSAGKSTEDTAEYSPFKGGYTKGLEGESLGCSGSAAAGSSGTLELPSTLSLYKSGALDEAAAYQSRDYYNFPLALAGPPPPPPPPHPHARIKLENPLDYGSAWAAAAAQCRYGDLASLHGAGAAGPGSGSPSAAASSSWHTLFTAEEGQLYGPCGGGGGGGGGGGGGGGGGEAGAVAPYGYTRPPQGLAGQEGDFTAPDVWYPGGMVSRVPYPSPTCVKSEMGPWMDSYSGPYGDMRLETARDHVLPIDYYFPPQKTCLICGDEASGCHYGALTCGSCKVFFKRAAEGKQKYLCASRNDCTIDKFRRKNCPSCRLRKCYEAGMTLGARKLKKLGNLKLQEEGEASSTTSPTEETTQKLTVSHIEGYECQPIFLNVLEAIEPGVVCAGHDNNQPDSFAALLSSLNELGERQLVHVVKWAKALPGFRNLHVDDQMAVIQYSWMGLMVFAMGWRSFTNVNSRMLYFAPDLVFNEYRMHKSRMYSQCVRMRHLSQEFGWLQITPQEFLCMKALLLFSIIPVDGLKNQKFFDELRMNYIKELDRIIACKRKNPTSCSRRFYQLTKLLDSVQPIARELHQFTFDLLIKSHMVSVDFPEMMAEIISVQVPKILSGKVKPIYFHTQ
Androgen Receptor/SRC-1 Co-activator, AR (gene 367), sequence (P10275 whole entry, looked up, the tested form may be a part): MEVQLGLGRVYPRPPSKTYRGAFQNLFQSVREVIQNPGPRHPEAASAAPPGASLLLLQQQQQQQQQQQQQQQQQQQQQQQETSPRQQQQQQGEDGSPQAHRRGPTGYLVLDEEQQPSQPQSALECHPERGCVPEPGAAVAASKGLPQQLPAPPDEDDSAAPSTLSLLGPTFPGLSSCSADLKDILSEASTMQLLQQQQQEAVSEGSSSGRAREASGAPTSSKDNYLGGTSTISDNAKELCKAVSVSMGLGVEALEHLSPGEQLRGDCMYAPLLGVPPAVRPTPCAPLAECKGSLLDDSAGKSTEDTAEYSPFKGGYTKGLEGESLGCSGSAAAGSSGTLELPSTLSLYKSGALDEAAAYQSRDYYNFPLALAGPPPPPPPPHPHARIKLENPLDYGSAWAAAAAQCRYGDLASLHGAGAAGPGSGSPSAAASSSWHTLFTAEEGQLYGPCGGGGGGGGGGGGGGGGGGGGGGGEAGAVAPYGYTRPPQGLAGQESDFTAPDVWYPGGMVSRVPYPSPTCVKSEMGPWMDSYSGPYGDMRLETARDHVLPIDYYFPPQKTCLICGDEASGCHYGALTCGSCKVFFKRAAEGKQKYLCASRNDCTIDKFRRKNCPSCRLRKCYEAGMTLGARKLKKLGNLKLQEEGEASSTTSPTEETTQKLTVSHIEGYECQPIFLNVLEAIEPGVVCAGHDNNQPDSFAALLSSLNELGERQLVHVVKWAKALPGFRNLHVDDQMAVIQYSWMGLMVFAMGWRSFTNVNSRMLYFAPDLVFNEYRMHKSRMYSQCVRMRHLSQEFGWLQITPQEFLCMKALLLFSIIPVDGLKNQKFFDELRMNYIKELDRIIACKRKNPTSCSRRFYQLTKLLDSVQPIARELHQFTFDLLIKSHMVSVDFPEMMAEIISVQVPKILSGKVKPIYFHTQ
Estrogen receptor (Homo sapiens), sequence (P03372 whole entry, looked up): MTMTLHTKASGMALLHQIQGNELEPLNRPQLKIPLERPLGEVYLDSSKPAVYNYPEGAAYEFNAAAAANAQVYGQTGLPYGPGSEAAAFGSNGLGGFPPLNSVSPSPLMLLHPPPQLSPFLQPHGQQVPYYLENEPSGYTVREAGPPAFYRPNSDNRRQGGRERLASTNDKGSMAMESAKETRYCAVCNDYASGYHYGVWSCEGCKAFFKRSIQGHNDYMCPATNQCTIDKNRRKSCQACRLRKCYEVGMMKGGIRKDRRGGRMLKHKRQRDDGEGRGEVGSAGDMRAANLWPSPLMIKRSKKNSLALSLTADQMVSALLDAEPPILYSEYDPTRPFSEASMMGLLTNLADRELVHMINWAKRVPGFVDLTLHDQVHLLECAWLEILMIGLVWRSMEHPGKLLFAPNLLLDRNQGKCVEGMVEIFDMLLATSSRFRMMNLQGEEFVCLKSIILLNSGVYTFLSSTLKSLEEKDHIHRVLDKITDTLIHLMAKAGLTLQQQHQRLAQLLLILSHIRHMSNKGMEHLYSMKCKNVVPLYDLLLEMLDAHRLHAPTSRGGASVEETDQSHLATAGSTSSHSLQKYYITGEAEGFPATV
rat Thyrotropin Releasing Hormone Receptor (TRH), Trhr (gene 25570), sequence (Q01717 whole entry, looked up): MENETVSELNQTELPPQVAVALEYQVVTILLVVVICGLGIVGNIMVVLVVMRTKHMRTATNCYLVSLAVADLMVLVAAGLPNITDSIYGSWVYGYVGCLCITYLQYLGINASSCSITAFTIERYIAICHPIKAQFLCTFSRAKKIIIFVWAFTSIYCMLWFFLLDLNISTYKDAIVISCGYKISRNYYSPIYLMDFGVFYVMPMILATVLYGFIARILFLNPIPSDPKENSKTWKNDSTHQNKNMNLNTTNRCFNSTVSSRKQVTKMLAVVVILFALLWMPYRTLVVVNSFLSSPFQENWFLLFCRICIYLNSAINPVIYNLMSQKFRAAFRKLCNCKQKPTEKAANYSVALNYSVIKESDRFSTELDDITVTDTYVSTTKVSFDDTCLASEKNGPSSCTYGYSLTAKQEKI
human Peripheral-type Benzodiazepine Receptor (PBR), TSPO (gene 706), sequence (P30536 whole entry, looked up): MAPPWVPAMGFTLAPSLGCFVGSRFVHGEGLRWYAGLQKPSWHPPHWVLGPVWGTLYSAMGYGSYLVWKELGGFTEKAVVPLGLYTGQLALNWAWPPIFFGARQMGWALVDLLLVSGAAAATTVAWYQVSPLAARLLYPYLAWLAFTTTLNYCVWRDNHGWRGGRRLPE
Estrogen receptor (Homo sapiens) + Estrogen receptor beta (Homo sapiens), sequence (P03372 whole entry, looked up, the tested form may be a part): as the sequence (P03372 whole entry, looked up) above
Estrogen receptor (Homo sapiens) + Estrogen receptor beta (Homo sapiens), sequence (Q92731 whole entry, looked up, the tested form may be a part): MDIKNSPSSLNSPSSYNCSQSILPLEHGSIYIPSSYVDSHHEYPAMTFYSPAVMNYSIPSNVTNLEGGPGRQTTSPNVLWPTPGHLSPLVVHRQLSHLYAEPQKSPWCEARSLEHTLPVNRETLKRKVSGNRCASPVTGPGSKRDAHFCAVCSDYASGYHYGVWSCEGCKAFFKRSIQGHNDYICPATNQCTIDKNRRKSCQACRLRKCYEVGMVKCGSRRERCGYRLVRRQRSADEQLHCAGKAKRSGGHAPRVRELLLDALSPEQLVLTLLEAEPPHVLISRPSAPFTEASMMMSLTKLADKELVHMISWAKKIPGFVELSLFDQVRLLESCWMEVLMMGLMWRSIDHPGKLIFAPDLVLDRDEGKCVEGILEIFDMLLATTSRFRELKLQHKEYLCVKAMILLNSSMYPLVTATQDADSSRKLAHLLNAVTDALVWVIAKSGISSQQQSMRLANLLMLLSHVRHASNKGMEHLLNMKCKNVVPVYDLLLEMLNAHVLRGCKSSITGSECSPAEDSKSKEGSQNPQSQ
bovine Estrogen Receptor (ER), ESR1 (gene 407238), sequence (P49884 whole entry, looked up): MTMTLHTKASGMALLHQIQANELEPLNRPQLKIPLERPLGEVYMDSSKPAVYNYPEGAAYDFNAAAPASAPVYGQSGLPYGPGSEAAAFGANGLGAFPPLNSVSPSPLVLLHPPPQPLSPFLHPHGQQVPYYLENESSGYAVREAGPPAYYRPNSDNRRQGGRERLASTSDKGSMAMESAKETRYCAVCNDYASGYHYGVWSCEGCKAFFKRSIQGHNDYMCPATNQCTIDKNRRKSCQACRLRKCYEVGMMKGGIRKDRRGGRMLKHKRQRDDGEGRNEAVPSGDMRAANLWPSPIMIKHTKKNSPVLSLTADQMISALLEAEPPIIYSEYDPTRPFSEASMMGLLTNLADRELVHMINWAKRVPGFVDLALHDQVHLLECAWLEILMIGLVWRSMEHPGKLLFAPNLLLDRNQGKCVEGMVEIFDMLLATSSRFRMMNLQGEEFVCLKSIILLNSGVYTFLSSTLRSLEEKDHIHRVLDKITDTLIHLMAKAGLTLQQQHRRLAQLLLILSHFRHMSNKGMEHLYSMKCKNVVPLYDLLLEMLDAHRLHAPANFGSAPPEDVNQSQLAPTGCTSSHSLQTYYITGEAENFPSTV

Turning to `CCCCC(CC)COC(C)=O` (stereo unspecified), the call in [1] was inactive.

Regarding `CC(C=O)Cc1ccc(C(C)(C)C)cc1` (stereo unspecified), in assay [2], the call was inactive.

Turning to `O=C1OC(=O)c2c(Cl)c(Cl)c(Cl)c(Cl)c21`, the call in assay [2] was inactive.

`CCOC(=O)C1OC1c1ccccc1` (stereo unspecified): the compound was called inactive in assay [2].

With `COS(=O)(=O)O`, the outcome in [2] was inactive.

For `CCCCCCCCCCCCCCN(CCO)CCO`, the outcome in [2] was inactive.

For `CCCCCCCCN1CCCC1=O`, the call in assay [2] was inactive.

In the case of `CCNCCO`, the result in assay [2] was inactive.

For `CSCCC=O`, the outcome in assay [2] was inactive.

Regarding `c1ccc(Oc2ccccc2)cc1`, the compound was called inactive in assay [2], in assay [3] and in [4].

As for `COC(=O)c1ccc(C)cc1C1=NC(C)(C(C)C)C(=O)N1` (stereo unspecified) (tested in a mixture with another compound), the compound was called inactive in assay [2].

Take `OC[C@H]1O[C@@H]2O[C@H]3[C@H](O)[C@@H](O)[C@@H](O[C@H]4[C@H](O)[C@@H](O)[C@@H](O[C@H]5[C@H](O)[C@@H](O)[C@@H](O[C@H]6[C@H](O)[C@@H](O)[C@@H](O[C@H]7[C@H](O)[C@@H](O)[C@@H](O[C@H]8[C@H](O)[C@@H](O)[C@@H](O[C@H]9[C@H](O)[C@@H](O)[C@@H](O[C@H]1[C@H](O)[C@H]2O)O[C@@H]9CO)O[C@@H]8CO)O[C@@H]7CO)O[C@@H]6CO)O[C@@H]5CO)O[C@@H]4CO)O[C@@H]3CO`: in assay [2], the compound was called inactive.

Regarding `C=Cc1ccc(C)cc1`, the call in assay [2] was inactive.

Consider `C=C[Si]1(C)O[Si](C)(C=C)O[Si](C)(C=C)O[Si](C)(C=C)O1` (stereo unspecified), for which the compound was called inactive in assay [2].

As to `CCCCCCCCC=CCCCCCCCC1=NCCN1CCO`, the compound was called inactive in assay [2]. The concentration at half-maximal activity (AC50) in assay [5] is 35.8 µM (active); in assay [6], 15.7 µM (active).

In the case of `CN1CCOCC1`, the compound was called inactive in assay [2] and in [5].

As to `OCCc1ccccc1`, in [2], the outcome was inactive.

As to `CCCCCCCCSCCO`, the compound was called inactive in assay [2] and in assay [6].

Take `O=[N+]([O-])c1ccc(O)cc1C(F)(F)F`: the outcome in assay [2] was inactive.

In the case of `O=CCc1ccccc1`, the call in assay [2] and in [5] was inactive.

With `CCCCCCCCCCCC(=O)OCC(O)CO` (stereo unspecified), the outcome in [2], in [7], in [8], in [9], in assay [10] and in assay [11] was inactive.

Take `Oc1ccc2cc(SSc3ccc4cc(O)ccc4c3)ccc2c1`: the concentration at half-maximal activity (AC50) in [5] is 31.9 µM (active).

`CCc1cc(Cc2cc(CC)cc(C(C)(C)C)c2O)c(O)c(C(C)(C)C)c1`: in assay [6], the AC50 was 10.7 µM (active).

For `C=CC(=O)OCCCC`, the outcome in assay [3] was inactive.

In the case of `CC(C)CCCCCCc1ccc(OCCOCCO)cc1`, the outcome in assay [9], in assay [10] and in assay [6] was inactive. Further, in assay [11], the AC50 is 33.8 µM (active).

As to `C[C@H]1O[C@@H](O[C@H]2[C@@H](O)C[C@H](O[C@H]3[C@@H](O)C[C@H](O[C@H]4CC[C@@]5(C)[C@H](CC[C@@H]6[C@@H]5C[C@@H](O)[C@]5(C)[C@@H](C7=CC(=O)OC7)CC[C@]65O)C4)O[C@@H]3C)O[C@@H]2C)C[C@H](O)[C@@H]1O`, the AC50 in [6] was 0.118 µM (active).
